Test in all cases: NCI-60 one-dose screen, 48 h (100 = growth as untreated, 0 = no growth, -100 = all killed)
Common to all, as to details: 10 µM unless noted

Test [1] has as its system SR leukemia.
In test [2] the test system is RPMI-8226 leukemia.
Test [3] relates to OVCAR-8 ovarian.
In test [4] the test system is OVCAR-5 ovarian.
In test [5] the test system is OVCAR-4 ovarian.
For test [6], the system named is SK-OV-3 ovarian.
For test [7], the system named is IGROV1 ovarian.
In test [8] the test system is HS 578T breast.
For test [9], the system named is NCI/ADR-RES ovarian.
Test [10] relates to T-47D breast.
For test [11], the system named is BT-549 breast.
Test [12] deals with MDA-MB-435 melanoma.
The subject of test [13] is SW-620 colon.
For test [14], the system named is MCF7 breast.
For test [15], the system named is HCT-116 colon.
Test [16] relates to HCC-2998 colon.
Test [17] has as its system KM12 colon.

Compounds without any hit were thinned out: in the full panel of roughly 83,000, 20% have a hit.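 A percent growth of 40 corresponds to 60% growth inhibition; 0 means no net growth; -100 means all cells died. Active threshold: below 10.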 Values without a mark were called inactive. The source made the active and inactive calls.

As for `O=C1c2ccccc2C23C(=C(c4cncnc4)c4ccccc42)CCCN13` (stereo not drawn), the growth in test [1] was 96.1%; in [2], 103%; in test [3] it was 104%; in [4], 96.5%; in test [5], 93.3%; in test [6], 118%. Also, the growth in test [7] is 107%; in [8], 95%; in test [9] it was 103%; in test [10] it was 93.3%; in test [11] it was 120%; in test [12] it was 94.6%. For the same molecule, the growth in test [13] is 103%; in [14] it was 103%; in test [15] it was 97.9%; in test [16], 103%; in [17], 96.6%.

`CN1CCN(Cc2ccc(NC(=O)c3cncc(C#Cc4cnc5ccc(N6CCOCC6)nn45)c3)cc2C(F)(F)F)CC1`: the growth in test [1] was -28.4% (active); in test [2], -23.9% (active); in test [3], -37.6% (active); in test [4] it was -20.4% (active); in [5], -19.7% (active); in [6] it was -31.9% (active). The growth was -32.8% (active) in test [7]; -27.8% (active) in test [8]; -15.8% (active) in [9]; -5.39% (active) in test [10]; -71.7% (active) in [11]; -65% (active) in [12]. Further, the growth in [13] was -19.2% (active); in test [14], -69% (active); in [15], -76.2% (active); in [16], -33.2% (active); in test [17], -46.2% (active).

In the case of `Cc1ccc(S(=O)(=O)c2nc(-c3ccc(F)cc3)oc2S(C)(=O)=O)cc1`, the growth was 8.12% (active) in test [1]; 31.7% in test [2]; 86.9% in test [3]; 95.2% in test [4]; 92.1% in [5]; 100% in [6]. For the same molecule, the growth is 45.2% in test [7]; 90.6% in test [8]; 92% in [9]; 60.8% in test [10]; 43% in test [11]; 77.2% in [12]. Moreover, the growth in test [13] was -66.3% (active); in test [14], 33.6%; in test [15], 36.3%; in test [16] it was 102%; in [17] it was 103%.

With `N#C/C(=C\c1ccc(-c2ccc(Cl)c(Cl)c2)o1)C(=O)Nc1ncc(Cc2ccc(Cl)cc2)s1`, the growth in test [1] is 16%; in [2], 67.4%; in [3], 19.9%; in [4], 45.7%; in test [5], -15.1% (active); in test [6], 81.2%. Moreover, the growth in test [7] was 26.2%; in test [8], -7.83% (active); in test [9], 32.7%; in test [10], 17.9%; in test [11] it was 42.1%; in test [12], 26.9%. Also, the growth in [13] was 10.8%; in [14], 58.7%; in [15], 9.52% (active); in test [16], 81.8%; in test [17] it was 19.6%.

On to `CCN(CC)c1ccc(/C=N/NC(=O)c2ccc(S(N)(=O)=O)cc2)c(O)c1`, for which the growth in test [1] was 10.5%; in test [2] it was 38.3%; in test [3] it was 13.1%; in test [4], 50%; in test [5] it was 32.6%; in test [6] it was 32.2%. The growth in [7] was 17.6%; in test [8], 54.3%; in test [9], 18%; in test [10], 30.4%; in test [11], 26.5%; in test [12], 31.1%. In addition, the growth was 35% in test [13]; 6.43% (active) in [14]; 24.2% in test [15]; 37.3% in test [16]; 24.2% in test [17].

For the molecule `Cc1ccc(-c2nc(SCC(=O)c3ccccc3)nc(Nc3ccc(S(N)(=O)=O)cc3)c2C#N)cc1`, the growth was 56.9% in test [1]; 65.4% in [2]; 34.6% in test [3]; 97.3% in test [4]; 24.3% in test [5]; 107% in test [6]. Further, the growth in test [7] is 86.3%; in test [8] it was -0.186% (active); in test [9], 81.7%; in test [10] it was 83.9%; in test [11] it was 73.8%; in test [12] it was 47%. The growth in test [13] is 83.8%; in [14], 65.1%; in test [15], 35.9%; in test [16], 106%; in test [17], 72.8%.

Regarding `O=S1SC(c2ccccc2)=NN1c1cc(F)cc(F)c1` (stereo not drawn), the growth in test [1] was 19.3%; in [2] it was 11.5%; in [3], 35.5%; in [4] it was 93.8%; in test [5] it was 49.3%; in test [6], 24.8%. In addition, the growth in test [7] is 53.8%; in test [8] it was 61.9%; in [9], 53.4%; in test [10], 1.86% (active); in [11], 7.34% (active); in test [12] it was 63.3%. Besides, the growth was 59.2% in [13]; 35.6% in test [14]; 16.5% in [15]; 79.6% in [16]; 41.7% in test [17].

As for `NS(=O)(=O)c1cccc(Nc2nc(SCC(=O)c3ccc(Cl)cc3)nc3c2CCC3)c1`, the growth is 98.7% in test [1]; 97.3% in test [2]; 82.8% in test [3]; 103% in [4]; 95.8% in [5]; 95.7% in test [6]. Also, the growth was 99.8% in test [7]; 81% in test [8]; 96.7% in [9]; 90.4% in test [10]; 84.7% in test [11]; 99.2% in [12]. The growth was 102% in test [13]; 82.9% in test [14]; 95.7% in [15]; 107% in test [16]; 105% in test [17].

Take `COc1ccc(N2CCN(C3=C(Cl)C(=O)c4ncccc4C3=O)CC2)cc1`: the growth in test [1] is 0.311% (active); in test [2] it was 23.2%; in test [3], 74.8%; in [4], 112%; in test [5], 48.2%; in test [6] it was 81%. In addition, the growth in test [7] is 80.7%; in test [8] it was 70.2%; in test [9], 86.6%; in test [10] it was -53.3% (active); in [11], 111%; in [12], -59.9% (active). In addition, the growth in [13] is -4.75% (active); in [14] it was -27.6% (active); in [15], -59.7% (active); in test [16] it was 107%; in test [17], 95.7%.

The record behind these values is PubChem BioAssay (NCI).
